About 3,700 (7%) of roughly 53,000 sequences were called active.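 How the source made its calls: active means gene knockdowns whose robust z-score for IL-1 alpha signal is at least 2 or at most -2, so actives lie on both sides; inactive means the rest.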 This excerpt belongs to a sample that is enriched for actives.

The assay in a line: Components of the Cytosolic LPS Sensing Pathway: Gene Identification via Genome-wide siRNA Screen.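 Further: robust z of the log signal after scaling to non-targeting control siRNA wells of the plate.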 Particulars: RAW264.7 macrophages, IL-1a HTRF, actives lie on both sides, screened at 100 nM (by protocol), cells primed 5 h with Pam3CSK4 first. The method in brief:
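Supernatant IL-1a by HTRF from RAW264.7 cells primed with Pam3CSK4 (5 hours) and transfected with LipidA (24 hour) after 48h siRNA knockdown at 100 nM; cell viability checked with CellTiter-Glo.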
With GGCUAUUUUGGCUUGUAAATT against Jam2, the z-score was -0.504 (inactive). With GGUAAUGAUCCAUUCACCATT against Ly75, the z-score is -1.47 (inactive). GGAAGUUAAUGGGUAAAGUTT against Olfr365: the z-score was -1.67 (inactive). In the case of GCUCUGUUCACACGUUUAATT against Arhgap10 it was -0.898 (inactive); in that of GGAUUUUGCACUAUAACAATT against Zmat3, 3.83 (active); in that of GGUCUUGGCACAAUUACAUTT against Actl6a, -2.07 (active).

As for CCUACAGUAUGUGGCAGAUTT against Grb7, the z-score was -1.49 (inactive). On to GGUUGUAACUUGUAAGGCATT against Rnf144b, for which the z-score is 0.123 (inactive).

In the case of CCGCCCGCUCAACACUAAUTT against Zfp36l3, the z-score was -2.39 (active). Regarding GGAGUGCGGACGAUAAUACTT against Ppp1r3f, the z-score is -1.97 (inactive). The value for GGGUGAAAUCUAUCUCCAUTT against Agfg1 was -1.85 (inactive).

With CCUAGUGAUUAAAGGGAUGTT against Prss43, the z-score is 1.19 (inactive). In the case of GGAUUUGAACUCAGAUGUUTT against A430057M04Rik it was 2.15 (active); in that of CCUUGUUAGAGCAUUACAATT against Rprd1a, 1.34 (inactive). As for GGAUCCAAGGCAAAGAUGUTT against Fto, the z-score was 1.73 (inactive).

For the sequence GCCACCAUUAAAAGACUGATT against Gdnf, the z-score is 0.737 (inactive). Regarding GGGAAAUGGAGGAUAAUUATT against Zmat1, the z-score is -0.172 (inactive).

Regarding GACCUUCGUUAGCAUUACGTT against Pfn1, the z-score was 0.65 (inactive).

Consider “GAGUGAUGCGCAUUUCGAGTT against Sf3b5”, for which the z-score is -2.53 (active). In the case of GCUCUUGACACUAGAGAUUTT against Ap1s3, the z-score is 0.0373 (inactive).

Take CCGCGUCUUGCUAUGGAAGTT against Baiap2l2: the z-score is 0.79 (inactive). The value for CGAUACAGGACCGAAGGAGTT against Fhad1 was -0.196 (inactive); that for CCUACAGAAUAGAAAAUUCTT against Elmod2 was -0.161 (inactive).

As to GGGAACAAACCUUGAUUCUTT against Adam24, the z-score was 3.49 (active). In the case of GCUGACUGCCAAGGAUUUUTT against Ogn it was -0.135 (inactive); in that of GCACAUAGCAUCCACUCCATT against Gm4793, -2.56 (active); in that of GGCGUGUCUGUAAAAUCUUTT against Exo5, 0.656 (inactive). GCAUCUCUCUACCAUUGACTT against Frmd8: the z-score is 0.538 (inactive). In the case of CCUCUUGGUUAAAUAAUGUTT against Rnf103 it was -1.9 (inactive). For the sequence GGCCAGAAAAUUAAGGAGCTT against Faap100, the z-score was 1.15 (inactive). The value for GGAAGGAUAUGAGAAUUUCTT against Nt5c3 was 2.51 (active); that for GGACGAUCAUGACAAGAUGTT against Psmb2 was -2.35 (active). The value for GGCUGACAGACAAGAUUGUTT against Tfb1m was -1.3 (inactive); that for GGGCUGAAGUGAAACCAGATT against D930048N14Rik was 0.415 (inactive); that for GGUAGUGAGUACUUUGGAATT against Amy2a5 was -1.16 (inactive).

For UGGUCACCUUUCUCUUAUUTT against Tas2r140, the z-score was -0.575 (inactive). With CCUAAACCAGUCUUUUCUCTT against Cnep1r1, the z-score is 0.369 (inactive). Turning to GGUAAGAGGAUGGACACAATT against Chst1, the z-score was 1.08 (inactive). GGGUACAGUCCGAUACAGUTT against Nploc4: the z-score was -1.79 (inactive). The value for CCUUUACACGUAAAAGAAGTT against Zfp445 was -0.194 (inactive). With GGUCAGACAGCAAUUCACATT against Gpr146, the z-score is -2.7 (active). As to GCUACGUUUUUUACCUCCATT against Bak1, the z-score was 0.0106 (inactive). The value for GGGCCUGAUCUACCUGUUUTT against Slc6a18 was 0.255 (inactive); that for GGAAAUUUUUUCCUUUCCUTT against Olfr211 was -0.638 (inactive); that for CCAAUAAAAGUGCACACCUTT against Actb was 2 (active). As to GGCUGUAUGCUCAGACUGATT against Olfr147, the z-score is -1.25 (inactive). GCCAUUCUCCAACAAUCGATT against Evc: the z-score was -1.69 (inactive). In the case of GGAGAUACAUUGGUAGGUATT against Idua it was -0.469 (inactive); in that of GGAGAAGACUUGUAACAAATT against Hacd4, 5.28 (active); in that of GCCAAGCAUUAAGUGAUAATT against Setmar, 2.7 (active). In the case of GCGUGAGGAUGUAGACUACTT against Mmp12 it was 0.699 (inactive); in that of CCAAGCAUAUGUGGUUGUUTT against Gpbp1l1, -2.01 (active). Turning to GGCUGGCAUCACCAUCAAATT against Kit, the z-score was 0.429 (inactive). Regarding GCCUUUCAACUCACCAGCCTT against Zfp574, the z-score is 0.617 (inactive). With GCUAAGAAGAGGAUUCCAATT against Spag1, the z-score is -0.579 (inactive).

With GGGCUGAAGAUGACUUCAATT against Topors, the z-score was 5.91 (active). The value for CCUGACAGUAGUUACUAUUTT against Olfr1154 was -0.945 (inactive). In the case of CGUGGAAGCUGUGUUAUCUTT against Il34, the z-score was -0.112 (inactive). In the case of GACUGAACAGAUCUACUCUTT against Klra7 it was -0.413 (inactive). In the case of CGAUCACCUUAGUAAAUACTT against Ykt6, the z-score is 0.233 (inactive). In the case of CCUAUAUCAUCAUGGUUUGTT against Tmx1 it was 2.4 (active); in that of GGUCUUAUUUUGAAGUGUUTT against Cybb, 0.013 (inactive); in that of GCUGAUGGACAAAUUCCACTT against Rapgef1, 0.505 (inactive). In the case of GGUCUGAUUGUCCUCUCUUTT against Slc35b4 it was 3.25 (active); in that of “CGAUUUGCCCAAUAAAGAATT against Scn9a”, 0.223 (inactive). Regarding GCACGUGAACACAAACCCGTT against Nup50, the z-score was -1.13 (inactive). For the sequence GGGAUUGAGGGAGAUUUUCTT against Tedc2, the z-score is -0.206 (inactive).

With GAUCCCUGGAUUGUGGAGUTT against 2310057N15Rik, the z-score is 0.26 (inactive). For the sequence GGGUGUGUUUUUAUGUGUUTT against Lcp2, the z-score is 2.57 (active). For the sequence GGGUUGAUAGAAGUUUUUATT against Cpeb1, the z-score is 0.612 (inactive). Regarding CGAGUGUUUGGACAACAAUTT against Ldlr, the z-score was 0.391 (inactive). In the case of GGUUUUAUGAGAAAGCAGATT against Ogfod1 it was 0.0298 (inactive); in that of GGGUAUUUCCUGGUGGAUUTT against Mrps6, 0.221 (inactive). Consider GGGAACUUUUUUGAUGGGCTT against Psmb2, for which the z-score was -1.13 (inactive). Take GGUCAUAGCUUAGAAGGUGTT against Rhov: the z-score was -0.233 (inactive). In the case of GGAUUGGUUUAGUCAAUAATT against Psmc4, the z-score was -2.03 (active). As to GGAUGGACCUUCAGAAAAGTT against Srrm4, the z-score is -1.63 (inactive). In the case of “GGAGCUAUGUUCAGUUCUUTT against Qsox1”, the z-score was 0.438 (inactive).

GGGAGAAUGUUUUUCUUACTT against Vsig8: the z-score is -0.956 (inactive). The value for GGGAAUAUCACAGGUGCCATT against Axl was -0.737 (inactive); that for GGAUCUAUAUCCAGUAGAGTT against Mief2 was 3.38 (active). The value for GGUUCCUAUACCCAACGGUTT against Mrgpra7 was -1.07 (inactive); that for GGGAUCAACAUUUACCGAATT against Ablim1 was 0.596 (inactive); that for CCCUAUUUGACAAAUUCCUTT against Cdo1 was 0.245 (inactive). On to GGACAUGGAGAAAAAGUACTT against Styk1, for which the z-score was 0.547 (inactive). Take “CCUAUAAGUGAACUGUGAUTT against Aig1”: the z-score was -0.71 (inactive). For the sequence CCAGUAGAAAGAAUCCAGATT against Gm128, the z-score is 0.0855 (inactive).

Turning to GCCAUUCUUUGAAAAGAGGTT against Ak8, the z-score is -1.77 (inactive). In the case of GCUCAUUGAGUACAAGACCTT against Ndufs2 it was 1.76 (inactive). Turning to CCAGAUCGGGAAAAAGGGUTT against Tsn, the z-score is -2.04 (active). In the case of UAAAAAUGAGCCGGGCAAUTT against Ms4a5 it was 1.42 (inactive). With GGACACUUUACAGUGAUUGTT against Skint4, the z-score was 1.1 (inactive). Regarding CCCUAUCGUGAUUUAUUGGTT against C130073F10Rik, the z-score was -1.33 (inactive). The value for GGCUCUUAGAAAAAUGUUATT against Olfr1156 was -0.816 (inactive); that for UGCAAUCCGGAUCAAACGUTT against Cebpb was -2.03 (active). The value for GCUAAACAUAAAAAUCGACTT against Garre1 was -1.27 (inactive); that for GGAUCACGUUUCAAACAUCTT against Mtmr12 was 0.296 (inactive).

With GGCUUAUCAGUCCAUGAAGTT against Dhrs11, the z-score is -0.601 (inactive). The value for CCCAUGUACCACUUUGUCATT against Olfr430 was -2.05 (active); that for UCAGGUCGCUGCUAAACUCTT against Ccdc57 was -1.26 (inactive).

In the case of GGGAGGAUACCUUCUAUGUTT against Atf6b, the z-score was -0.43 (inactive). The value for CCUUUGAAUCCCAGGUUCATT against Lmo1 was 3.05 (active); that for GGACUUAUGAGCAAAUAAATT against Rprd1a was 0.494 (inactive). In the case of GGCCUCUUCACUUAUGUAUTT against Inha, the z-score was -0.22 (inactive). GGUUAGGCACAAAUAAGUUTT against B230206H07Rik: the z-score was 1.08 (inactive).

Turning to GGCUUCCACGUAAUUGUCCTT against Six3os1, the z-score is 0.649 (inactive).

In the case of GGAGAAAGACCAUUACUGUTT against Ly6e, the z-score is 1.63 (inactive). In the case of GGUAUACAUGCUUCUCUCUTT against Olfr610 it was -0.569 (inactive).

Source of the values: PubChem BioAssay AID1508600 (Functional Genomics Laboratory (NCATS/FGL), 2020).
